In the library only some 1.8% were active in any assay of this set; here they are far more common.
Mcl1 Bid PPI: disrupts binding of human Mcl-1 to Bid peptide. Q07820. TR-FRET Mcl-1/Bid-Dy647 peptide binding, 1536-well. inhibition, % at 21.7 µM. 220,000 compounds, 0.97% hits;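 active means compounds that cut the binding signal by more than half at the single screening dose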;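 further: His-tagged Mcl-1 with europium anti-His antibody binding Bid BH3 peptide; 0% = Mcl-1 plus peptide wells and 100% = peptide-only wells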
TLR4-MyD88 BLA: blocks binding of human TLR4 to MyD88; O00206+Q99836; AID 861; 200,000 compounds, 0.18% hits; HeLa CL3-4 TLR4/MyD88 BLA complementation, FRET ratio; inhibition, % at 8.4 µM; in the data active means inhibition above about 25%;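 further: 0% = vehicle and 100% = reference inhibitor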
Mcl-1 Bim block: inhibitors of Bim-Mcl-1 interaction, human | Q07820 | Bead-based flow cytometry, Bim peptide-Mcl-1 binding | inhibition, % at 10 µM | 190,000 compounds, 0.1% hits | AID 1009; in the data active means inhibition above about 40%;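 further: 0% = no compound tracer wells and 100% = peptide blocker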
NOD2-RIPK2 inh: inhibitors of human NOD2-RIPK2 interaction. O43353. CHO BLA complementation NOD2-RIPK2, CCF4 ratio. inhibition, % at 4.98 µM. 360,000 compounds, 0.38% hits. AID 624267; in the data active means inhibition above about 21%;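 further: 0% = vehicle only and 100% = reference blocker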
Mcl1 Noxa PPI: disrupts binding of human Mcl-1 to Noxa peptide; Q07820; TR-FRET Mcl-1/Noxa peptide binding, 2 h; inhibition, % at 21.7 µM; 220,000 compounds, 1.5% hits; AID 1022;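 active means compounds that cut the protein-peptide binding signal by more than 50% relative to plate controls in a single-dose test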;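 further: His-tagged Mcl-1 with rhodamine Noxa BH3 peptide and terbium anti-His antibody; 0% = Mcl-1 plus Noxa peptide wells and 100% = peptide-only wells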
TLR9-MyD88 block: inhibitors of human TLR9-MyD88 binding | Q9NR96+Q99836 | CHO BLA complementation TLR9-MyD88, CCF4 FRET ratio | inhibition, % at 4.98 µM | 340,000 compounds, 0.21% hits;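 active means inhibition above the mean over all tested compounds plus 3 SD, cut at about 21% in these data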;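 further: 0% = DMSO only wells and 100% = clavulanate BLA inhibitor control wells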
Target sequence (Q99836 whole entry, looked up): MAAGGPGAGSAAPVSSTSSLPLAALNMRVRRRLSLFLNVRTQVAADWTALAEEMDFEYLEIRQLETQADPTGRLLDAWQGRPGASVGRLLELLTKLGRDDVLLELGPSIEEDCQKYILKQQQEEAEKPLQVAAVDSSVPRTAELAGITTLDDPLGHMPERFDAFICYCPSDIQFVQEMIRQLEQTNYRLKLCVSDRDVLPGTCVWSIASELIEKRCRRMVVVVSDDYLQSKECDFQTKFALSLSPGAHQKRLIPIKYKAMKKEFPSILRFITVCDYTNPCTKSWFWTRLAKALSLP
Target sequence (Q9NR96 whole entry, looked up): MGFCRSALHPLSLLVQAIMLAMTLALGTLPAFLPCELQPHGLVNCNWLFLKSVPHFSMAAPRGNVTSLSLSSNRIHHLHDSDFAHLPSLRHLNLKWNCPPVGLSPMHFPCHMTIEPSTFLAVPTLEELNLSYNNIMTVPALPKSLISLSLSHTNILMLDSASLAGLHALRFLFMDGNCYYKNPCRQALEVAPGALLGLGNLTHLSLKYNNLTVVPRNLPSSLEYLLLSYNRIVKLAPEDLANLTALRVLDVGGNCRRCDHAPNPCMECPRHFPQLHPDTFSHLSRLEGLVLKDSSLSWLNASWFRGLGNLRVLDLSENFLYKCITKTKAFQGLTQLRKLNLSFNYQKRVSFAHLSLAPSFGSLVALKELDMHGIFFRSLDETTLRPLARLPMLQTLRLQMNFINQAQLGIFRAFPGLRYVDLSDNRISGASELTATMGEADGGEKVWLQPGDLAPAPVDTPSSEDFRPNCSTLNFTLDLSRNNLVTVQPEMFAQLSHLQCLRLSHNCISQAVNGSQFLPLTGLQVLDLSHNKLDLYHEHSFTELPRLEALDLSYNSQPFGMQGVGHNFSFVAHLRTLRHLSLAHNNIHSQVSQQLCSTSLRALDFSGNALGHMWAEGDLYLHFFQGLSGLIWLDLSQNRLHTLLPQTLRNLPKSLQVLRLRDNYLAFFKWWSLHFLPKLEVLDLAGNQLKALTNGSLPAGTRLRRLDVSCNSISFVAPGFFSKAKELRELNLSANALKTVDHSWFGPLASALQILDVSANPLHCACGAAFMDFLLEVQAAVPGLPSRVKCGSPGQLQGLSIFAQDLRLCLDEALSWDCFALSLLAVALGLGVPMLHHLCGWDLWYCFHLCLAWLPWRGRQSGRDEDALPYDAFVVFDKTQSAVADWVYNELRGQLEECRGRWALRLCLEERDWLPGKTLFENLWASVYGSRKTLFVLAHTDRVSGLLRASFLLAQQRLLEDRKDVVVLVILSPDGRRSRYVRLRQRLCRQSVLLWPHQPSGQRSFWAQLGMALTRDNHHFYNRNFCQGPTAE
The depositor's hits bear a star; x = no result shown.

SMILES	Mcl1 Bid PPI	TLR4-MyD88 BLA	Mcl-1 Bim block	NOD2-RIPK2 inh	Mcl1 Noxa PPI	TLR9-MyD88 block
CN(C)c1ccc(/C=C/C=C2/C(=O)NC(=O)N(c3ccccc3)C2=O)cc1	52*	17	1	3	58*	-6
CC1CC2(C)C(=CC1=O)CCC1C3CCC(C)(O)C3(C)CC3OC312 (stereo not given)	x	x	x	-7	x	-9
O=C(N/N=C/c1c(O)n(Cc2ccc(F)cc2)c(=O)[nH]c1=O)c1ccccc1	-52	x	x	-9	-85	4
Cc1ccc(/C=C2/C(=O)NC(=O)N(Cc3ccc(F)cc3)C2=O)o1	-28	x	x	x	1	x
COC(=O)c1c(C)[nH]c(C(=O)C(C)[N+]23CCN(CC2)CC3)c1C (stereo not given)	74*	6	0	-1	-2	7
Cc1ccc(S(=O)(=O)N2Cc3cc(-c4cccc(F)c4)ccc3-n3nncc3C2)cc1	x	x	x	2	x	x
Cc1cccc(N2C(=O)/C(=C/c3ccc(CN(CCC#N)S(C)(=O)=O)o3)C(=O)NC2=S)c1	4	0	2	-4	53*	-5
O=C1NC(=S)N(c2ccc(F)cc2)C(=O)/C1=C\c1ccoc1	37	6	0	7	79*	-9
CCCN1CCO[C@@H]2c3cc(O)ccc3OC[C@H]21	x	x	x	-9	x	10
CN1c2ccccc2Oc2ccccc21	-11	2	-5	-9	69*	8
O=c1[nH]c(=O)n(CCc2ccccc2)c(O)c1C=NCc1ccc2c(c1)OCO2	67*	1	-1	-8	-103	-9
O=C1NC(=O)N(c2ccc(Cl)cc2)C(=O)/C1=C\c1ccc(Sc2nc3ccccc3[nH]2)o1	-2	-13	4	-1	68*	5
COCCCNC(=O)c1c(N)n(Cc2ccco2)c2nc3ccccc3nc12	-81	x	x	-1	55*	x
COc1ccc(CCNC(=O)COC(=O)Cc2ccccc2)cc1	78*	-9	-7	-5	7	13
CCCCOc1ccc(CC2C(=O)N(C)C(=O)N(C)C2=O)cc1	72*	20	-2	9	26	-7
O=P(O)(O)C#Cc1ccccc1	96*	-3	-4	x	12	x
Cc1ccc(N2C(=O)NC(=O)/C(=C\c3ccoc3)C2=O)cc1	-37	-13	-1	-2	5	-6
CC(C)(C)N1C(=O)NC(=O)/C(=C\c2ccc3c(c2)CCN3CCCCl)C1=O	-54	x	x	-1	24	-5
O=C1NCN(c2ccccc2)C12CCN(C(c1nnnn1Cc1ccccc1)C1CC1)CC2 (stereo not given)	x	x	x	-3	x	x
COC(=O)C1CN(C#N)N(c2ccc(Cl)cc2)C12c1ccccc1-c1ccccc12 (stereo not given)	9	4	-14	58*	2	10
C=C(c1ccccc1)P(=O)(O)O	14	-6	-5	3	30	9
CCN1C(=O)/C(=C/c2ccc3c(c2)CCN3CCCCl)C(=O)NC1=S	-73	6	-2	-10	81*	0
Clc1ccc(C(c2ccc(Cl)cc2)n2cc[n+](CC(OCc3ccc(Cl)cc3Cl)c3ccc(Cl)cc3Cl)c2)cc1 (stereo not given)	x	x	x	21	x	28*
Cc1ccc(N2C(=O)/C(=C/c3ccc(CN(CCC#N)S(C)(=O)=O)o3)C(=O)NC2=S)cc1C	5	-1	1	x	66*	x
O=C1NC(=O)N(Cc2ccccc2)C(=O)/C1=C/c1cnc(-c2ccccc2)nc1	-17	7	-3	-4	51*	6
SMILES	Mcl1 Bid PPI	TLR4-MyD88 BLA	Mcl-1 Bim block	NOD2-RIPK2 inh	Mcl1 Noxa PPI	TLR9-MyD88 block
CC(C)CNC(=O)c1c(N)n(Cc2ccco2)c2nc3ccccc3nc12	33	-20	1	-12	87*	-31
C(#CCN1CCCCC1)CN1CCCCC1	x	x	x	-22	x	x
O=C(COC(=O)Cc1ccccc1)NCCNC(=O)COC(=O)Cc1ccccc1	x	x	x	-8	x	8
CCC1(c2ccccc2)C(=O)N(COC)C(=O)N(COC)C1=O	13	-9	1	-5	52*	1
CCN1C(=O)/C(=C\c2ccc([N+](=O)[O-])s2)C(=O)NC1=S	32	7	2	x	94*	x
COc1cc(/C=C2\C(=O)NC(=O)N(c3ccccc3)C2=O)c([N+](=O)[O-])cc1OC	-77	-17	15	-7	20	-14
CN1CCN2c3ccc(N)cc3CC3(C(=O)NC(=O)NC3=O)C2C1 (stereo not given)	97*	x	x	-1	35	x
CN1C(=O)N(C)C(=O)C2(Cc3c(ccc4ccccc34)N(C)C2)C1=O	-74	-20	-1	-17	51*	-1
CCCNC(=O)N1[C@H]2CC[C@@H]1C(C(=O)OC)=C(c1c(C)noc1C)C2	x	x	x	-8	x	-1
Cc1cc(N2CCCCC2)ccc1C=C1C(=O)N(C)C(=S)N(C)C1=O	-12	8	-4	-1	68*	-12
O=C1NC(=O)C(=Cc2ccc(Sc3ccccc3)o2)C(=O)N1	-83	x	x	-1	16	2
CCC1(c2ccccc2)C(=O)NC(=O)NC1=O	x	x	x	-9	x	-12
C=CC(=O)OCCO	x	x	x	2	x	-12
c1cncc(C2CCCCN2)c1 (stereo not given)	61*	x	x	-5	14	0
c1cncc(C2Nc3cccc4cccc(c34)N2)c1	-97	x	x	1	79*	-14
Cc1ccc(-c2nc(N(C)C3CCN(C)CC3)c3ccccc3n2)cc1	7	6	-2	-1	63*	-2
O=c1[nH]oc2c1CCNC2	x	x	x	-15	x	-5
O=c1[nH]c(O)c(/C=C2/C=CC(c3cc(Cl)ccc3Cl)=N2)c(=O)[nH]1	67*	x	x	-7	26	2
CCCn1c(C)cc(C=O)c1C	-23	5	-2	-13	15	1
COC(=O)C1=C(c2ccc3ccccc3c2)C[C@@H]2CC[C@H]1N2C(=O)NCc1ccco1	x	x	x	13	x	-10
CCCNC(=O)c1c(N)n(Cc2ccc3c(c2)OCO3)c2nc3ccccc3nc12	-22	-44	1	-3	56*	5
CC1([N+](=O)[O-])COP(=O)(Nc2cccc(Br)c2)OC1 (stereo not given)	x	x	x	-16	x	3
CC(C)(C)n1c(O)c(C=Nc2ccc3c(c2)CCC3)c(=O)[nH]c1=O	-7	-5	-3	-4	71*	-11
CC(Cc1ccccc1)NCC(=O)Nc1cc(N(C)C)nc2ccccc12 (stereo not given)	72*	x	x	-2	29	x

Compound activity as filed in PubChem BioAssay.
